KKLEB cytotox: cytotoxicity in KKLEB CF airway cells, primary screen, cytotoxicity control for CF NF-kB inhibitor project, cell-based, uHTS, fluorescence assay plates. KKLEB CF airway cells viability, ATPlite luminescence, overnight; hits give low values; cells stimulated with P. aeruginosa culture filtrate. 0.36% of 360,000 active. activity change (cytotoxicity), % at 5 µM. AID 602141, 2011;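 active = corrected activity change at or below -50% at 5 µM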
MITF TRPM1 inh: inhibitors of MITF-dependent TRPM1 promoter reporter, primary screen, cell-based, SK-MEL-5, single point, luciferase. inhibition, % at 12.5 µM. 0.83% of 330,000 active. SK-MEL-5 TRPM1 promoter luciferase, 24 h. AID 488899, 2010;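 active = mean inhibition across replicates of 60% or more, whatever share of single replicates reaches that level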
Peg3 promoter: Peg3 promoter-driven luciferase inhibitors, primary screen, cell-based, HeLa, luciferase luminescence; HeLa PEG-Prom luciferase reporter, overnight; inhibition, % at 20 µM; 1.7% of 360,000 active; AID 588405, 2011;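 active = inhibition of at least 50% at 20 µM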
Shn3 inh set2: reduction of Shn3 3'UTR firefly luciferase signal, primary screen, Schnurri-3 inhibitor project, cell-based, Clone20 osteoblasts, set 2; Clone20 osteoblast Shn3 3'UTR firefly luciferase, 24 h; inhibition, % at 12.5 µM; 0.52% of 360,000 active; AID 588674, 2011;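 active = mean inhibition of at least 75% with every replicate also reaching 75%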
CF NFkB inh: inhibitors of PAF-induced NF-kB signaling, primary screen, cell-based, GFP fluorescence, uHTS; KKLEB NF-kB-GFP reporter, GFP fluorescence overnight; inhibition, % at 5 µM; 0.86% of 360,000 active; AID 588850, 2011;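 active = at least 50% inhibition at 5 µM, scaled per plate between neutral and stimulator controls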;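 note: PAF is a Pseudomonas aeruginosa culture filtrate used as stimulus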
EBV LMP1 NFkB: EBV LMP1-driven NF-kappaB luciferase reporter inhibitors, primary screen, cell-based, luminescence, single point. LMP1-induced NF-kappaB luciferase reporter cells. inhibition, % at 12.5 µM. 0.69% of 350,000 active. AID 504558, 2011; in the data active = inhibition above about 41%
Numbers stand for hits; . = inactive; ? = inconclusive; / = not tested or not shown. Most compounds without a hit are left out; they make up all but 2.9% or so of the library.

SMILES | KKLEB cytotox | MITF TRPM1 inh | Peg3 promoter | Shn3 inh set2 | CF NFkB inh | EBV LMP1 NFkB
O=C(/C=C/c1cccc(Cl)c1)OCC(=O)c1ccc[nH]1 | . | / | . | . | . | .
O=C(NCCN1C(=O)S/C(=C\c2ccc(Cl)c([N+](=O)[O-])c2)C1=O)C1=COCCO1 | . | . | 93 | . | . | .
C/C(=N\NC(=O)c1ccc(Cl)cc1)c1cccs1 | . | . | . | . | . | .
CN(C)S(=O)(=O)c1cccc(NC(=O)COc2ccccc2C(=O)NCc2ccccc2)c1 | . | . | . | . | . | .
COc1ccc(C)cc1Nc1n[n+](-c2ccccc2)c(-c2cc(OC)c(OC)cc2Br)s1 | . | . | . | . | . | .
COc1ccc(-c2nc3ccc(Br)cn3c2Cc2ccsc2)cc1OC | . | / | . | . | . | /
Cc1ccccc1OCCC(=O)N1CCN(S(=O)(=O)c2ccc(F)cc2)CC1 | . | . | . | . | . | .
CCOC(=O)c1cnc(-n2nc(C)cc2C)nc1Nc1ccc(O)cc1 | . | 71.2 | . | . | . | 55.9
COc1ccc2nc3cc(Cl)ccc3c(Nc3ccc(O)c(CN4CCN(C)CC4)c3)c2c1 | . | 106 | 95 | . | . | .
Cn1c(=O)c2[nH]c(N=Nc3ccc(N)cc3N)nc2n(C)c1=O | . | . | . | . | . | 51.1
O=C(Cn1c(=O)c2cccn2c2cccnc21)N1CCN(c2ccccc2F)CC1 | . | . | . | . | . | 71
Cn1nnc2cc(C(=O)NC3CCCCC3)ccc21 | . | . | . | . | . | 59
Cc1ccc(S(=O)(=O)ON2C(=O)c3ccccc3C2=O)c(C)c1 | . | . | 60 | . | . | .
NC(=Nc1nc(-c2ccccn2)cc2ccccc12)c1ccccn1 | . | 64.9 | . | 87.8 | . | 67.4
OC(c1cccc(Cl)c1)c1ncc(-c2ccc(Oc3ccccc3)cc2)[nH]1 (stereo not drawn) | . | / | 54 | . | . | /
Cc1cc(=O)oc2c(C)c(OCC(=O)N(C)C)ccc12 | . | . | . | . | . | 42
COc1ccc2[nH]c(=O)c(CN(CC3CCCO3)C(=O)Nc3ccc(F)cc3)cc2c1 (stereo not drawn) | . | . | 77 | . | . | .
CCCCN(C(=O)c1ccc(S(=O)(=O)N(C)c2ccccc2)cc1)c1c(N)n(CCC)c(=O)[nH]c1=O | . | . | . | . | . | .
CC1(Oc2cccc(C#N)c2)CCN(Cc2ccccc2OC(F)F)C1 (stereo not drawn) | . | / | . | . | . | /
CCOC(=O)C1=CCN(S(=O)(=O)c2ccc(Cl)cc2)C1c1ccc(C)cc1 (stereo not drawn) | . | / | . | . | . | /
COCCn1c(C)cc(C(=O)COC(=O)c2n[nH]c3ccccc23)c1C | -59 | . | . | . | . | 55
Nc1c(N(CCC2=CCCCC2)C(=O)Cc2ccc(F)cc2)c(=O)[nH]c(=O)n1Cc1ccccc1 | . | . | . | . | . | .
CCOc1ccc(C(=O)Nc2ccccc2-c2ccccc2)cc1Cl | . | . | . | . | . | .
S=c1[nH]nc(-c2ccncc2)n1/N=C/C=C/c1ccccc1 | . | . | . | . | . | .
Cc1cccc(-c2cnc(C(O)c3ccc(Cl)cc3C)[nH]2)c1 (stereo not drawn) | . | / | . | . | . | /
SMILES | KKLEB cytotox | MITF TRPM1 inh | Peg3 promoter | Shn3 inh set2 | CF NFkB inh | EBV LMP1 NFkB
CSc1nc(Nc2ccc(Cl)cc2)c(C#N)c(=O)[nH]1 | . | . | 53 | . | . | .
O=C(Nc1ccc(N2CCN(C(=O)c3cccs3)CC2)cc1)c1ccco1 | . | . | . | . | . | .
CC1(C(=O)O)CCCN(C(=O)c2ccc(OC(F)F)cc2)C1 (stereo not drawn) | . | / | . | . | . | /
O=[N+]([O-])c1ccc(/C=N/Nc2cc(Cl)nc(-c3ccccc3)n2)cc1 | . | . | . | . | . | 85
CCOc1cc(CNCCc2ccc(S(N)(=O)=O)cc2)ccc1OCc1ccc(Cl)cc1 | . | 92 | 108 | 91 | . | .
CCCNC(=O)c1ccc(N2CCC3(CC2)CC(c2cccc(Br)c2)=NO3)c(NC(=O)c2ccc(Cl)c([N+](=O)[O-])c2)c1 | . | . | 73 | . | . | .
COc1cc2ccnc(Cc3cccc(OC)c3OC)c2cc1OC | . | . | . | 86 | . | .
CCOC(=O)N1C2CCC(C2)N1C(=O)OCC | . | . | . | 92.7 | . | .
CCOC(=O)/C=C/C(=O)Nc1cccc([N+](=O)[O-])c1 | . | . | 88 | ? | 88 | .
O=C(Cn1ncc2c1-c1ccccc1OC2)N1CCc2ccccc21 | . | . | . | . | . | .
Cc1cccc(CN2CCN(C3CN(Cc4cn(Cc5ccccc5C(F)(F)F)nn4)S(=O)(=O)C3)CC2)c1 (stereo not drawn) | . | / | . | . | . | /
COc1ccc(OCc2cccc(C(=O)NN)c2)cc1 | . | . | . | . | . | 62
CCC(C)CNC(=O)c1[nH]c(C(F)(F)F)nc1-c1ccccc1 (stereo not drawn) | . | / | . | . | . | /
COC(=O)/C=C/C(=O)Nc1cccc(C(F)(F)F)c1 | . | . | . | . | . | 43
CN=C1SC(CC(=O)Nc2ccc(F)cc2F)C(=O)N1/N=C/c1ccc(OC(F)F)c(OC)c1 (stereo not drawn) | . | . | . | 83 | . | .
CCc1nc2c(OCC(N)=O)cccn2c1N(C)C(=O)c1cccs1 | . | / | . | . | . | /
Cc1nc(C(F)(F)F)ccc1C(=O)N1CCC1(C)C(=O)Nc1ccc2c(c1)OCO2 (stereo not drawn) | . | / | . | . | . | /
Cc1ccc(-n2ncc3c2CC(C)(C)CC3NC(=O)CCN2CCCO2)cc1 (stereo not drawn) | . | . | 50 | . | . | /
O=C(Nc1ccccc1)c1ccccc1NS(=O)(=O)c1ccc(Cl)s1 | . | . | . | . | . | .
COc1ccc(CN2[C@@H](CC(C)=O)c3ccc(/C=C/C(C)=O)cc3S2(=O)=O)cc1 | . | . | 106 | . | . | .
Cc1ccc(NC(=O)C(=O)Nc2ccccn2)cc1 | . | . | . | . | . | 56
CCn1c2ccccc2c2cc(CNCc3ccc(OC)cc3OC)ccc21 | . | . | 114 | . | . | .
